Most compounds without a hit are left out; they make up all but 2.2% or so of the library.
NOD2-RIPK2 inh = inhibitors of human NOD2-RIPK2 interaction. CHO BLA complementation NOD2-RIPK2, CCF4 ratio. inhibition, % at 4.98 µM. hit rate 0.38% among 360,000; in the data active = inhibition above about 21%;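 note: 0% = vehicle only and 100% = reference blocker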
TMEM16A inh = blocks the mouse calcium-activated chloride channel TMEM16A; Q8BHY3; HEK293 TMEM16A/YFP iodide influx fluorescence, ionomycin; normalized B-score (activity score, 25-100; higher = stronger inhibition) at 10 µM; hit rate 1.2% among 310,000; AID 588511;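 active = ratio plate-corrected score three or more library SD toward inhibition, starting fluorescence score within five deviations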;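 note: score derived from kinetic fluorescence span divided by baseline fluorescence per well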
TMEM16A act = mouse TMEM16A channel activation, primary screen. Q8BHY3. HEK293 TMEM16A/YFP-H148Q/I152L, iodide quench fluorescence; stronger effect = lower value. B-score at 10 µM. hit rate 0.3% among 340,000. AID 623877;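 active = fluorescence-ratio B-score plate-corrected deviation score at least 3 library SD below zero, with starting fluorescence score within 5 deviations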;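 note: channel opened by trigger with iodide after compound preincubation; score built on the fluorescence ratio of max minus min over baseline; more negative score means more quench and so TMEM16A activation or potentiation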
GRK2 inh = blocks RNA aptamer binding to human GRK2; AID 488847; hit rate 0.59% among 330,000; inhibition of aptamer binding, % at 10 µM; bead flow cytometry, FAM-aptamer displacement from GRK2;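 active = inhibition of aptamer binding above 40%, roughly 3 SD of noise, on plates passing a quality check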;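 note: median bead fluorescence of bound FAM aptamer so fluorescent compounds give negative values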
Target sequence (P25098 whole entry, looked up): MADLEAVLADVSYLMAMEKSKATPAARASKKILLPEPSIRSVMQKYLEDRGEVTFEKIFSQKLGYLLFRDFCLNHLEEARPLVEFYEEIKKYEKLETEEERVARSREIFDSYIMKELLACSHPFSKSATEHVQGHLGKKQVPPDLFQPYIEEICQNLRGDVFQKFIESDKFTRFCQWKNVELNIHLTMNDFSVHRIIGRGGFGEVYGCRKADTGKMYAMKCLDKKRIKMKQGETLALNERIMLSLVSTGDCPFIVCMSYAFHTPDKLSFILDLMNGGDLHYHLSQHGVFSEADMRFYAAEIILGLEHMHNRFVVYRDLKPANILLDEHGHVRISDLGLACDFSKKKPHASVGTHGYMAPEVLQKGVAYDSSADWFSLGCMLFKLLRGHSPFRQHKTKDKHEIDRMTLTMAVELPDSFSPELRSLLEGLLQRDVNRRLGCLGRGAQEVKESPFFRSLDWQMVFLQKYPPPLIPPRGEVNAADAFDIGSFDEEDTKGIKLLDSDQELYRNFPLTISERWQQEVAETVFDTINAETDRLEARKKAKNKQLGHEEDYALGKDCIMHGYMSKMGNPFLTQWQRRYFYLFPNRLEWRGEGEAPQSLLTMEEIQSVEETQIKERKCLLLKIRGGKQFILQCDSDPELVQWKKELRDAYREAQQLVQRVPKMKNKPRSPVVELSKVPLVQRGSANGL
TLR4 MyD88 comp = inhibitors of human TLR4-MyD88 binding. O00206+Q99836. HeLa CL3-4 TLR4/MyD88 BLA complementation, FRET ratio. inhibition, % at 8.4 µM. hit rate 0.18% among 200,000. AID 861; in the data active = inhibition above about 25%;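 note: 0% = vehicle and 100% = reference inhibitor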
TLR9-MyD88 inh = inhibitors of human TLR9-MyD88 binding; Q9NR96+Q99836; CHO BLA complementation TLR9-MyD88, CCF4 FRET ratio; inhibition, % at 4.98 µM; hit rate 0.21% among 340,000;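 active = inhibition above the mean over all tested compounds plus 3 SD, cut at about 21% in these data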;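 note: 0% = DMSO only wells and 100% = clavulanate BLA inhibitor control wells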
GRK2 CP1 = human GRK2 inhibition confirmation, cherry pick 1; aptamer displacement, % at 10 µM; hit rate 4% among 2,000; bead-bound GRK2, FAM-aptamer displacement, flow cytometry; shares compounds with GRK2 inh; AID 504451;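 active = aptamer displacement above 40%, near three times the noise of non-fluorescent compounds, on plates passing quality checks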;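 note: negative values mostly reflect intrinsic compound fluorescence rather than true enhancement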
FAM quench CP1 = quenches fluorescent RNA aptamer, GRK2 hit artifact. Carboxyfluorescein RNA aptamer on beads, flow cytometry quenching; stronger effect = lower value. shares compounds with GRK2 inh. 2,000 tested, under 10 active. AID 504580. fluorescence response (% of DMSO), % at 10 µM;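 active = compounds that quench the bead-bound fluorescent RNA probe, cutting fluorescence to under half of the solvent control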;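 note: counterscreen run without GRK2 so only probe quenching by compound is measured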
GRK2 confirm 2 = confirmation of human GRK2 inhibitors binding RNA aptamer site; inhibition of aptamer binding, % at 10 µM; 360 tested, under 10 active; shares compounds with GRK2 inh; bead-bound GRK2, FAM-aptamer displacement, flow cytometry; AID 504782;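 active = inhibition of aptamer binding above 40%, about triple the noise seen with nonglowing compounds, on plates passing quality control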;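 note: negative values mostly come from compounds that fluoresce themselves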
FAM quench CP2 = aptamer fluorescence quenching in GRK2 counter-screen; shares compounds with GRK2 inh; carboxyfluorescein RNA aptamer beads, flow cytometry quenching; stronger effect = lower value; fluorescence response vs DMSO, % at 10 µM; 360 tested, under 10 active;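 active = response vs DMSO under 50%, meaning signal dropped by over half, treated as fluorescence quencher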;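 note: labelled aptamer on streptavidin beads without GRK2 as a quench counter-screen; 100% = bead fluorescence of DMSO wells and lower means quenching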
* marks the source's active call; other numbers are inactive results.

Results for CCN(CC)CCCn1c2c(c(SCC(=O)N3CCCc4ccccc43)nc1=O)CCC2 ?
NOD2-RIPK2 inh: 0; TMEM16A inh: inactive; TMEM16A act: inactive; GRK2 inh: 0; TLR9-MyD88 inh: 1

What do the screens show for `O=C1NC(=O)/C(=C\c2ccc(O)cc2O)S1`?
NOD2-RIPK2 inh: 6; TMEM16A inh: inactive; TMEM16A act: inactive; GRK2 inh: 76*; TLR4 MyD88 comp: 2; TLR9-MyD88 inh: 3; GRK2 CP1: 3; FAM quench CP1: 102

Results for COc1ccc(-c2n[nH]c(=S)n2-c2cc(OC)ccc2OC)cc1 ?
NOD2-RIPK2 inh: 5; TMEM16A inh: inactive; TMEM16A act: inactive; GRK2 inh: 0; TLR9-MyD88 inh: -5

How did C#CCOCCOCCOCCNc1nc(N2CCN(C(=O)[C@H](CC(N)=O)n3cc(C(N)[C@@H](C)CC)nn3)CC2)nc(N2CCN(C(=O)[C@H](CCC(=O)O)n3cc([C@@H](N)CCCCN)nn3)CC2)n1 (stereo partly specified) do in these assays?
NOD2-RIPK2 inh: -9; TMEM16A act: inactive; GRK2 inh: 1; TLR9-MyD88 inh: -5

What do the screens show for `CC1(C)CC(=O)C2=C(C1)c1c(ccc3ccccc13)NC2c1ccc(OCC(=O)O)cc1` (stereo unspecified)?
NOD2-RIPK2 inh: 12; TMEM16A inh: inactive; TMEM16A act: inactive; GRK2 inh: 78*; TLR9-MyD88 inh: 4; GRK2 CP1: 0; FAM quench CP1: 94

How did CCN(C(=O)COC(=O)c1cc(=O)[nH]c2ccccc12)C1CCS(=O)(=O)C1 (stereo unspecified) do in these assays?
NOD2-RIPK2 inh: -30; TMEM16A inh: inactive; TMEM16A act: inactive; GRK2 inh: 49*; TLR9-MyD88 inh: -4; GRK2 CP1: -16; FAM quench CP1: 95

What do the screens show for `CC(=O)N(CN1C(=O)c2ccccc2C1=O)c1cccc(C)c1`?
NOD2-RIPK2 inh: -15; TMEM16A inh: inactive; TMEM16A act: inactive; GRK2 inh: 3; TLR4 MyD88 comp: -9; TLR9-MyD88 inh: -2

What do the screens show for `COc1ccc(Cc2nc(C)cc(Cl)n2)cc1[N+](=O)[O-]`?
NOD2-RIPK2 inh: 0; TMEM16A inh: inactive; TMEM16A act: inactive; GRK2 inh: 3; TLR9-MyD88 inh: 5

What do the screens show for `O=C(CSc1nc(=O)n2ccccc2n1)N1CCC(Cc2ccccc2)CC1`?
NOD2-RIPK2 inh: 4; TMEM16A inh: inactive; TMEM16A act: inactive; GRK2 inh: 1; TLR9-MyD88 inh: -1

Results for O=C(Cc1cccs1)NCc1cccs1 ?
NOD2-RIPK2 inh: 5; TMEM16A inh: inactive; TMEM16A act: inactive; GRK2 inh: 0; TLR4 MyD88 comp: 1; TLR9-MyD88 inh: -2

How did NS(=O)(=O)c1ccc(NC(=S)N2CCN(c3cccc(Cl)c3)CC2)cc1 do in these assays?
NOD2-RIPK2 inh: 11; TMEM16A inh: inactive; TMEM16A act: inactive; GRK2 inh: 0; TLR4 MyD88 comp: -4; TLR9-MyD88 inh: 2

How did CCCCNc1nccnc1-c1cccc(C=O)c1 do in these assays?
NOD2-RIPK2 inh: -2

How did Cc1cccc(CCN(C(=O)c2csnn2)C(C(=O)NC2CCCC2)c2ccco2)c1 (stereo unspecified) do in these assays?
NOD2-RIPK2 inh: -8; TMEM16A inh: inactive; TMEM16A act: inactive; GRK2 inh: 0; TLR9-MyD88 inh: -11

What do the screens show for `CCOC(=O)CNC(=O)c1sc(NC(=O)c2ccccc2F)nc1C`?
NOD2-RIPK2 inh: 3; TMEM16A inh: inactive; TMEM16A act: inactive; GRK2 inh: 59*; TLR4 MyD88 comp: 0; TLR9-MyD88 inh: -10; GRK2 CP1: 1; FAM quench CP1: 113

How did O=C(NN1C(=O)/C(=C/C=C/c2ccco2)SC1=S)c1ccccc1O do in these assays?
NOD2-RIPK2 inh: 3; TMEM16A inh: inactive; TMEM16A act: inactive; GRK2 inh: 39; TLR9-MyD88 inh: 0; GRK2 CP1: 3; FAM quench CP1: 98

How did CCOC(=O)C1(C)CCCN(C(=O)c2cccnc2)C1 (stereo unspecified) do in these assays?
NOD2-RIPK2 inh: -1

Results for O=C(Nc1cc(C(=O)N2CCN(c3ccccc3O)CC2)ccc1Cl)c1cccs1 ?
NOD2-RIPK2 inh: -13; TMEM16A inh: inactive; TMEM16A act: inactive; GRK2 inh: 0; TLR9-MyD88 inh: 15

What do the screens show for `Nc1c(C(=O)Nc2ccccc2)sc2nc(-c3ccco3)ccc12`?
NOD2-RIPK2 inh: 2; TMEM16A inh: inactive; TMEM16A act: inactive; GRK2 inh: 2; TLR4 MyD88 comp: 0; TLR9-MyD88 inh: 16

Results for O=C(O)CC(NC(=O)C12CC3CC(CC(C3)C1)C2)c1ccc(F)cc1 (stereo unspecified) ?
NOD2-RIPK2 inh: -9; TMEM16A inh: inactive; GRK2 inh: 88*; TLR9-MyD88 inh: -11; GRK2 CP1: 1; FAM quench CP1: 95

What do the screens show for `COc1ccc(N(CC(=O)NCc2cccs2)S(=O)(=O)c2ccc(C(C)=O)cc2)cc1`?
NOD2-RIPK2 inh: -3; TLR9-MyD88 inh: 3

What do the screens show for `C=C1CCN([C@@H](CC(C)C)C(=O)O)S(=O)(=O)c2ccccc21`?
NOD2-RIPK2 inh: -10; TMEM16A inh: inactive; TMEM16A act: inactive; GRK2 inh: 1; TLR9-MyD88 inh: 12

How did N#Cc1c(NC(=O)CN2CCCCC2)sc2c1CCC2 do in these assays?
NOD2-RIPK2 inh: 3; TMEM16A inh: inactive; TMEM16A act: inactive; GRK2 inh: 4; TLR4 MyD88 comp: 24; TLR9-MyD88 inh: 1

How did O=C(Nc1ccncc1)Nc1ccccc1Cl do in these assays?
NOD2-RIPK2 inh: -9; TMEM16A inh: inactive; TMEM16A act: inactive; GRK2 inh: 3; TLR9-MyD88 inh: 4

Results for NC(=O)C(=O)N/N=C/c1cccc(C(F)(F)F)c1 ?
NOD2-RIPK2 inh: -5; TMEM16A inh: inactive; TMEM16A act: inactive; GRK2 inh: 61*; TLR4 MyD88 comp: -14; TLR9-MyD88 inh: 0; GRK2 CP1: 0; FAM quench CP1: 101

Source: PubChem
